Drawing on article PMC7862700, “An all-to-all approach to the identification of sequence-specific readers for epigenetic DNA modifications on cytosine”, this text covers binding signal for 39 sequences.

The assay deals with T1, FEV (Homo sapiens, UniProt Q99581 1-238).
T1 sequence: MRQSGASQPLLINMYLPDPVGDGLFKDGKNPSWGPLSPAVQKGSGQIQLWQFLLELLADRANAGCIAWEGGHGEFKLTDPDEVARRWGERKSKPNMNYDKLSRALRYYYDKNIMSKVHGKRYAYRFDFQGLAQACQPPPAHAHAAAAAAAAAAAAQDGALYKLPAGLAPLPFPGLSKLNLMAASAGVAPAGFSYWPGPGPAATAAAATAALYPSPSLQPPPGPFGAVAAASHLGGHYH
The experiment in a line: DAPPL (digital affinity profiling via proximity ligation, sequencing); 10 mM Tris-HCl pH 7.5, 50 mM NaCl, 1 mM DTT, 4% glycerol, room temperature, 30 min; GST-TFs on glutathione beads, 16-mer random dsDNA library, 0.1% formaldehyde crosslink after washing; high values mean tight binding. The settings on record: protein: recombinant; tags: N-terminal GST; dsDNA, one strand shown. In short, it runs like this: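 Beads coated with glutathione captured GST-fused human transcription factors that had been expressed in yeast, and the factors were then given DNA barcodes and pooled with a tag-only sample. The pools were incubated with 200 nmole of a random double-stranded 16-mer DNA library in Tris/NaCl/DTT/glycerol buffer for 30 min at room temperature, washed, crosslinked with 0.1% formaldehyde and proximity-ligated with BsaI/T4 ligase at 37 °C for 1 h. PCR amplification and Illumina NextSeq500 sequencing came last. Binding signal is each hexamer's read frequency for a factor divided by its frequency for the tag-only sample.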
As for GACCTC, the binding signal is 1.41 fold enrichment (6-mer frequency, TF over GST control).
The result for CGTTCC reads 1.5 fold enrichment (6-mer frequency, TF over GST control); that for ACTGGC, 1.11 fold enrichment (6-mer frequency, TF over GST control); that for ATGGAC, 1.3 fold enrichment (6-mer frequency, TF over GST control).
The result for CAATTG reads 1.18 fold enrichment (6-mer frequency, TF over GST control); that for TGCCGA, 1.11 fold enrichment (6-mer frequency, TF over GST control).
Turning to ACTCAC, the binding signal is 1.24 fold enrichment (6-mer frequency, TF over GST control).
Turning to GCCTCA, the binding signal was 1.19 fold enrichment (6-mer frequency, TF over GST control).
For CGACCC the value was 1.17 fold enrichment (6-mer frequency, TF over GST control).
The result for CCACGC reads 1.2 fold enrichment (6-mer frequency, TF over GST control).
As to TGTTCA, the binding signal was 1.19 fold enrichment (6-mer frequency, TF over GST control).
For GAAAAA the value was 1.09 fold enrichment (6-mer frequency, TF over GST control); for TGTACA, 1.24 fold enrichment (6-mer frequency, TF over GST control); for CGTCCT, 1.38 fold enrichment (6-mer frequency, TF over GST control).
For GAAGCA the value was 1.29 fold enrichment (6-mer frequency, TF over GST control); for ACTGCC, 1.39 fold enrichment (6-mer frequency, TF over GST control); for TGCGTA, 1.06 fold enrichment (6-mer frequency, TF over GST control).
For CGCGTC the value was 1.2 fold enrichment (6-mer frequency, TF over GST control); for CCGACA, 1.31 fold enrichment (6-mer frequency, TF over GST control).
With GCGTTC, the binding signal was 1.07 fold enrichment (6-mer frequency, TF over GST control).
For GTACAT the value was 1.35 fold enrichment (6-mer frequency, TF over GST control); for CGACAT, 1.31 fold enrichment (6-mer frequency, TF over GST control).
The result for CCTGCA reads 1.26 fold enrichment (6-mer frequency, TF over GST control); that for TGCAAC, 1.39 fold enrichment (6-mer frequency, TF over GST control).
The result for TGCCCC reads 1.36 fold enrichment (6-mer frequency, TF over GST control); that for TGACAT, 1.23 fold enrichment (6-mer frequency, TF over GST control); that for CCGTAC, 1.24 fold enrichment (6-mer frequency, TF over GST control).
With TGAAAC, the binding signal is 1.31 fold enrichment (6-mer frequency, TF over GST control).
For ACTGCG the value was 1.26 fold enrichment (6-mer frequency, TF over GST control).
For CCCTCA the value was 1.24 fold enrichment (6-mer frequency, TF over GST control); for TGACCA, 1.22 fold enrichment (6-mer frequency, TF over GST control).
In the case of TCTGAC, the binding signal was 1.15 fold enrichment (6-mer frequency, TF over GST control).
For ACGAAC the value was 1.15 fold enrichment (6-mer frequency, TF over GST control); for GAAGTT, 1.62 fold enrichment (6-mer frequency, TF over GST control); for CCGGCA, 1.53 fold enrichment (6-mer frequency, TF over GST control).
For ACCGTC the value was 1.17 fold enrichment (6-mer frequency, TF over GST control); for CTGCCA, 1.24 fold enrichment (6-mer frequency, TF over GST control).
The result for GTCTCT reads 1.15 fold enrichment (6-mer frequency, TF over GST control); that for GAAACT, 1.29 fold enrichment (6-mer frequency, TF over GST control).
